The list is not random: actives were taken first. Their share in the collection is about 2.9%.
GRK2 inh – human GRK2 inhibition via aptamer displacement; AID 488847; inhibition of aptamer binding, % at 10 µM; 330,000 compounds, 0.59% hits; bead flow cytometry, FAM-aptamer displacement from GRK2;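 active means inhibition of aptamer binding above 40%, roughly 3 SD of noise, on plates passing a quality check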;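 further: median bead fluorescence of bound FAM aptamer so fluorescent compounds give negative values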
PP1 inh – blocks human PP1-alpha phosphatase, a PP5 counter-screen; purified PP1alpha, OMFP fluorescence; 320,000 compounds, 0.9% hits; inhibition, % at 6.7 µM;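 active means inhibition above the mean inhibition of all tested compounds plus 3 SD, computed separately for each screening campaign, cut at about 15% in these data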
NadD block – blocks S. aureus nicotinate mononucleotide adenylyltransferase; purified NadD enzyme, colorimetric absorbance read-out; inhibition, % at 20 µM; 360,000 compounds, 0.78% hits; in the data active means inhibition above about 26%
Beta2AR agonist – activates human beta-2 adrenergic receptor causing internalization. P07550. Am2.2-beta2AR cells, FAP receptor internalization, flow cytometry. response, % (no concentration beside the values). 340,000 compounds, 0.43% hits;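 active means response above a set limit, near 3 SD of response in nonfluorescent compounds, cut at about 42% in these data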
Target sequence (P07550 whole entry, looked up): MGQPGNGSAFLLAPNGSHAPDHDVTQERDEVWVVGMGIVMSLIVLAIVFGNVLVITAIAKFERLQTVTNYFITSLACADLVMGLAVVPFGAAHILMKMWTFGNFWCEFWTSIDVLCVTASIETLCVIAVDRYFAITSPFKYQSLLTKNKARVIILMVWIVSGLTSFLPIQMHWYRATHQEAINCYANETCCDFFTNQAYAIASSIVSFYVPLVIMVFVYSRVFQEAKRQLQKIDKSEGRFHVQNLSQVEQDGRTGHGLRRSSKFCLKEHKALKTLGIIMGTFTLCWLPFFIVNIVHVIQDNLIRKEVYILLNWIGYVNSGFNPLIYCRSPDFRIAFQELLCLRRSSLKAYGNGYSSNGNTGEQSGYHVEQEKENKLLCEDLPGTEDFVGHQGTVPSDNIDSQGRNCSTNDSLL
Exocytosis inh – lytic granule exocytosis inhibition; TALL-104 LAMP-1 surface exposure, flow cytometry; cells stimulated with thapsigargin and PMA; inhibition, % at 10 µM; 360,000 compounds, 0.66% hits;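 active means inhibition above about 55%, limit read from the data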
A number is an active result; . = inactive; / = no result given.

SMILES | GRK2 inh | PP1 inh | NadD block | Beta2AR agonist | Exocytosis inh
CC(Oc1ccc(-c2ccccc2)cc1)C(=O)N/N=C/c1cccnc1 (configuration not stated) | . | . | . | . | 56
Cc1ccc(NC(=O)C2CCCCC2C(=O)O)cc1Cl (configuration not stated) | . | . | . | . | .
COc1cc(/C=C2\C(=N)N3N=C(S(C)(=O)=O)SC3=NC2=O)ccc1OCCOc1ccccc1C | . | . | . | . | .
O=[N+]([O-])c1cc2c(cc1/C=N/Nc1nc(N3CCCC3)nc(N3CCCC3)n1)OCO2 | . | . | . | . | .
CCOC(=O)C1=C(CSc2nc(-c3ccccc3)ccc2C#N)OC(N)=C(C#N)C1c1ccc(OC)cc1 (configuration not stated) | . | . | . | . | 75
Cc1cc(C(=O)Cn2ncc(Cl)c(Cl)c2=O)c(C)n1CC(F)(F)F | . | . | . | 43.4 | .
COCCNC(=O)C1CCCN(Cc2ccc(-c3ccccc3)cc2)CC1 (configuration not stated) | / | / | . | / | .
Cc1ccc(NC(=O)CN(C)C(=O)CSc2nccn2C)cc1 | . | / | . | . | .
C1=C[C@H]2CCCN3CC[C@@H]([C@@H]2[C@]32CO2)[C@H]1CCOCc1ccccc1 | / | / | . | / | .
COc1cc(C(=O)NNC(=O)c2ccco2)cc(OC)c1OC | . | . | . | . | .
CN(Cc1ccccc1)c1nc2c(c(=O)n(C)c(=O)n2C)n1CCCc1ccccc1 | . | . | . | . | 66
CCCCn1c(N)c(N(CCC(C)C)C(=O)c2ccc(N3CCCC3=O)cc2)c(=O)[nH]c1=O | . | . | . | . | .
COc1cccc(N2CCN(c3ncnc4c3[nH]c3ccccc34)CC2C)c1 (configuration not stated) | . | . | / | / | /
CC1(CC(=O)N/N=C/c2cc([N+](=O)[O-])c(O)cc2O)OCCO1 | . | . | . | . | .
Cc1cccc(-n2c(O)c(C=Nc3ccccc3O)c3ccccc3c2=O)n1 | . | . | . | . | .
S=C(NCCSCc1ccc(Cl)c(Cl)c1)Nc1ccccc1 | . | . | . | 47 | .
CCCC(=O)NC(c1cccc([N+](=O)[O-])c1)c1ccc2cccnc2c1O (configuration not stated) | / | / | . | / | .
Cn1c(=O)c2c(ncn2CC(=O)Nc2cc(S(=O)(=O)N3CCCCC3)ccc2O)n(C)c1=O | . | / | . | . | .
CN(c1ccccc1)c1ccc(/C=C/[N+](=O)[O-])cc1 | . | . | . | 88 | .
COC(=O)c1cc(N/C(N)=N/c2nc(C)cc(C)n2)cc(C(=O)OC)c1 | / | / | . | / | .
Nc1nc(CCl)nc(Nc2ccc3ccccc3c2)n1 | / | / | . | . | .
COc1cc(Cl)c(C)cc1NC(=O)CC1CCCC1 | . | . | . | . | .
Cc1ccccc1N=C1Nc2ccccc2N[C@]12C[C@H]1CCC(=O)N3CC[C@@H](C2)[C@@H]13 | / | / | . | . | 58
N#C/C(=C/c1ccc(N2CCOCC2)o1)c1ccc(Cl)cc1 | . | . | . | . | 82
COc1ccc(C2=CC(=O)CCC2)cc1 | / | . | . | . | 94
SMILES | GRK2 inh | PP1 inh | NadD block | Beta2AR agonist | Exocytosis inh
O=C(CS(=O)(=O)c1ccccc1)N1CCc2ccccc21 | . | . | . | . | .
COc1cccc(/C=C2\N=C(C3CCCCC3)OC2=O)c1OC | . | . | . | . | 60
C=CCn1c(Sc2ncc([N+](=O)[O-])s2)n[nH]c1=O | . | . | . | . | 58
CCCCCCc1cc2cc(C(=O)NCc3ccccc3)c(=N)oc2cc1O | . | . | 31.3 | . | .
CN1C(=O)/C(=N\OC(=O)c2cccc3ccccc23)c2ccccc21 | . | . | . | . | 80
COc1cc2c(cc1OC)C(=O)C(Br)CC2 (configuration not stated) | / | / | . | / | 100
CCN1CN(Cc2ccco2)CNC1=S | . | . | . | 48 | .
C=CCOc1c(Br)cc(/C=N/Nc2ccc(C(=O)O)cc2)cc1OCC | . | . | . | . | .
CC1=NN(c2nc(-c3ccc(C)cc3)cs2)C(=O)C1N=Nc1cccc(O)c1 (configuration not stated) | . | . | 38 | . | .
Cc1cccc(Cn2cc(/C=C/[N+](=O)[O-])c3ccccc32)c1 | . | 17 | . | . | .
COc1ccccc1-c1nnc(NC(=O)c2ccc(S(=O)(=O)N3CCOCC3)cc2)o1 | . | . | . | . | .
O=[N+]([O-])c1cc(C(F)(F)F)ccc1NCCc1ccccn1 | . | . | . | . | .
CCCCNC(=O)c1onc(CSc2ccc(Cl)cc2)c1C(=O)NCCCC | . | . | . | . | 70.4
COc1ccc(/C=N/N2C(=O)CSC2=S)cc1 | . | . | . | . | .
CCC(=O)c1ccc(SC(=O)N(C)C)cc1O | . | . | . | . | .
Cc1cccc(NC(=O)CN2C(=O)N/C(=C/c3cc(C)n(C)c3C)C2=O)c1 | / | / | 30 | . | .
Cc1c(NC(=O)C(C)C)cccc1-c1nc2ncccc2o1 | . | . | . | . | .
O=C(Nc1ccccc1C(=O)Nc1ccccc1C(=O)O)c1ccccc1 | . | . | . | . | .
N#C/C(=C\c1cccc(NC(=O)c2ccccc2Cl)c1)C(=O)NCCc1ccccc1 | . | . | . | 43 | .
CCCNC(=O)c1cc(C2CCCN(C(=O)c3ccccc3)C2)on1 (configuration not stated) | / | / | . | / | .
O=C(O)c1ccc(NC2=C(Cl)C(=O)c3ccccc3C2=O)cc1 | . | . | . | 96 | 70
COc1ccc(-n2c(COc3ccc(C)cc3)nnc2SCc2ccc(C#N)cc2)cc1 | . | . | . | . | .
CC(C)C(=O)NC(c1cccc([N+](=O)[O-])c1)c1ccc2cccnc2c1O (configuration not stated) | . | 17 | . | . | .
O=C(CCCCCCCC(=O)N1CCCC1)N1CCCC1 | / | / | . | . | .
COc1cc(CN2CCC(CCC(=O)NC3CC3)CC2)cc(Cl)c1OC | . | . | . | . | .
COc1cc(N=Nc2ccc(Br)cc2)cc(C=O)c1O | / | / | . | / | 105
Cc1ccc(C2(C)NC(=O)N(CC(=O)NC(=O)NC(C)C)C2=O)cc1 (configuration not stated) | . | . | . | . | .
O=C1/C(=C/Nc2ccc3c(c2)OCO3)CCc2ccccc21 | . | . | . | . | 98
CCc1ccc(/C=N/NC(=O)c2cc(-c3cccc([N+](=O)[O-])c3)n[nH]2)cc1 | . | . | . | . | 75.7
O=C(c1ccccc1)c1cc(Cl)ccc1N1C(=O)C=CC1=O | / | / | . | 42.8 | .

Compound activity: PubChem BioAssay, several laboratories
